Screening data (PubChem BioAssay)
HT1080-NT tox: kills 2HG-producing HT-1080-NT fibrosarcoma cells. AID 686970. HT-1080-NT fibrosarcoma viability, CellTiter-Glo ATP luminescence, 48 h. actives 1.6% (n = 360,000). Potency, µM (series often up to 46.1 µM), usual class: cytotoxic;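 note: NT is the 2HG producing partner of a matched IDH1 knockdown line; nearly all actives have a fitted effect of over 55% in size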
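Compounds were tested in concentration-response format on HT-1080-NT cells for 48 hours at 37 degrees C. Cell viability came from CellTiter-Glo luminescence; curves were classified by r2, response magnitude and activity.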
TGFb SMAD3 inh: blocks TGF-b signaling; HepG2 CAGA-GFP TGF-b/SMAD3 reporter, GFP fluorescence, 18 h; TGF-beta stimulated, 500 pg/mL final; Potency, µM (highest dose often 46.1 µM), actives largely listed as inhibitors; actives 1.2% (n = 410,000); note: nearly all actives have a fitted effect of over 65% in size
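Per well, imaged GFP fluorescence of HEPG2 CAGA-GFP cells gives the signal; cells get compound, then TGF-beta (500 pg/mL final), 18 h at 37 degrees C; %Activity versus -TGF-beta and +DMSO controls.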
HepG2 tox: counter-screen for TGF-b inhibitors: cytotoxicity in HepG2 cells | HepG2 CAGA-GFP viability, ATP luminescence, 18 h | Potency, µM (doses to about 46.1 µM), actives largely listed as cytotoxic | actives 0.76% (n = 410,000) | AID 588856
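CellTiter-Glo luminescence gave cytotoxicity after 18 hours at 37 degrees C. The cells were HepG2 CAGA-GFP in 1% FBS DMEM, stimulated with 500 pg/mL TGF-beta after compound addition. %Activity was normalised to no-cell wells (complete cell-killing) and DMSO (no toxicity), and curves were fitted and classified.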
HT1080 IDH1KD tx: HT-1080 IDH1 knockdown cell toxicity (counter line). HT-1080 IDH1 knockdown viability, ATP luminescence, 48 h. actives 2% (n = 360,000). Potency, µM (top dose mostly 46.1 µM), most hits filed as cytotoxic. AID 686971
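HT-1080-IDH1KD cells (IDH1 knocked down), 750/well in RPMI with 5% FBS, treated with compound 48 h at 37 degrees C. Viability by CellTiter-Glo luminescence, normalised to DMSO and no-cell wells; concentration-response curves classed.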
S2 tox: reduces viability in counter-screen for ATXN expression inhibitors | S2 cells (HEK-293 line with an ATXN2-luciferase reporter) viability, CellTiter-Fluor protease fluorescence, 24 h | Potency, µM (highest dose often 56.7 µM), usual class: cytotoxic | actives 0.49% (n = 400,000); note: nearly all actives have a fitted effect of over 40% in size
ATXN2 expr inh: inhibitors of ATXN2 expression. HEK-293 ATXN2-luciferase reporter, luminescence, 24 h. Potency, µM (doses to about 57 µM), actives largely listed as inhibitors. actives 0.72% (n = 360,000). AID 1745845; note: nearly all actives have a fitted effect of over 55% in size
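qHTS (up to 57 uM final) was run with 24 h compound exposure of reporter cells at 37 °C. Each well was multiplexed: SteadyGlo luminescence measured ATXN2-luciferase expression after a fluorogenic Gly-Phe-AFC viability readout (25 uM final).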
Numbers stand for hits; - = inactive; ? = inconclusive; . = not tested or not shown; [ ] = another dose, or the depositor's remark. A selection: hits, their analogues and other compounds. The true share with any hit is near 3.8%. Calls come from the whole dose curve; as a rule, active = well fitted curve in the direction sought with a large enough effect; inconclusive = small, poorly fitted or top-dose-only effect, or another doubt; inactive = no such curve, though single readings can be large; an effect the other way counts as inactive or inconclusive.

SMILES	HT1080-NT tox	TGFb SMAD3 inh	HepG2 tox	HT1080 IDH1KD tx	S2 tox	ATXN2 expr inh
COc1cc(CCC(=O)Nc2nnc(C)s2)cc(OC)c1OC	6.5µM	-	-	7.3µM	?	-
C#Cc1ccc(NC(=O)C2(C)CCN2C(=O)Cc2ccc(C(C)C)cc2)cc1 (stereo unspecified)	?	-	-	?	?	?
COCCn1cnc2c1-c1ccc(OC)c(c1)OC/C=C\COc1cccc-2c1	.	-	-	.	.	.
Cc1ccc2ncc3c(-c4ccc(F)cc4)nn(CC(=O)Nc4ccccc4C)c3c2c1	.	-	-	.	?	-
CN=c1scc(-c2ccc(F)cc2)n1/N=C/c1ccc(O)c(O)c1	?	?	-	8.2µM	?	?
Cc1cc(C)c(OCCCCNCc2ccccc2)c(Cl)c1	16µM	?	11µM	13µM	.	-
Nc1c(C(=O)NCc2ccccc2)c2nc3ccccc3nc2n1-c1ccc2c(c1)OCO2	-	-	-	?	-	22.4µM
O=C(Cc1ccccc1)NCc1ccc(-n2cccc2)cc1	5.2µM	?	-	5.8µM	-	-
CCOC(=O)C1CCN(C(c2ccc(OCC)cc2)c2c(O)cc(C)n(CCOC)c2=O)CC1 (stereo unspecified)	.	-	-	.	.	.
CCc1cc(=O)oc2c(C)c3c(cc12)CN(CCc1ccccc1OC)CO3	.	-	-	.	.	-
O=C(CSc1ccccc1)Nc1nc2ccccc2[nH]1	11.6µM	-	-	?	-	-
Cc1cc(N/N=C/c2ccc(F)cc2)nc(-n2nc(C)cc2C)n1	?	?	-	1.84µM	-	-
CCCCC(Sc1nc2cc3c(cc2c(=O)n1CCCC(=O)NCc1ccc(OC)cc1)OCO3)C(=O)OCC (stereo unspecified)	.	-	-	.	.	.
Cc1cc(Br)cn2c(Cc3ccsc3)c(-c3ccccc3)nc12	-	?	-	-	?	-
Cc1ccc(OC(=O)CSc2nnc(-c3cccs3)o2)c(C)c1	.	-	-	.	.	.
CN1CCN(/N=C/c2ccc(N(C)c3ccccc3)cc2)CC1	-	-	-	-	?	-
COc1ccc(C2Nc3ccccc3C(=O)N2Cc2ccco2)cc1OC (stereo unspecified)	.	?	-	.	.	.
CC(C)(C)n1ncc2c(=O)n(Cc3ccc(F)cc3Cl)cnc21	.	-	-	.	.	.
COc1ccc(-n2c(SCc3ccccn3)nc3c(c2=O)SCC3)cc1OC	-	-	20µM	-	-	-
O=C(Nc1cccc([N+](=O)[O-])c1)c1ccc([N+](=O)[O-])o1	?	?	-	?	?	.
Cc1cccc(C(=O)NC(=S)N2CCN(C)CC2)c1	13µM	-	-	10µM	-	-
O=C1/C(=C/c2cccnc2)SC(=S)N1C1CCS(=O)(=O)C1 (stereo unspecified)	-	-	-	18µM	-	-
OC(c1ccc(F)c(F)c1)c1nc(-c2ccc(F)c(Cl)c2)cs1 (stereo unspecified)	-	?	-	?	-	-
Cc1nc(N2CCCC2)c2c(C(=O)Nc3cccc(C)c3C)c(C)oc2n1	.	-	-	.	.	.
Cc1ccc(N2CC(NC(=O)c3cc4ccccc4o3)CC2=O)cc1 (stereo unspecified)	.	-	-	.	.	.
SMILES	HT1080-NT tox	TGFb SMAD3 inh	HepG2 tox	HT1080 IDH1KD tx	S2 tox	ATXN2 expr inh
COc1ccc(C(C(=O)NC2CCCCC2)N(C(=O)c2ccccn2)c2cccnc2)cc1 (stereo unspecified)	-	-	-	-	-	.
COc1ccc(CC(N)c2csc(NC(=O)Nc3cc(OC)ccc3OC)n2)cc1 (stereo unspecified)	?	?	-	?	?	?
Cc1ccc(-n2nc3c(N4CCC(C(=O)NC(C)c5ccccc5)CC4)nnc(C)c3c2C)cc1 (stereo unspecified)	.	8.91µM	11.2µM	.	?	-
CCOc1ccc(C2C(C(=O)Nc3ccccc3OC)=C(C)Nc3c(C(=O)Nc4cccc(C)c4)cnn32)cc1 (stereo unspecified)	.	-	-	.	.	.
Cc1ccc(C)c(C(=O)c2ccccc2NC(=O)c2ccccn2)c1	?	-	-	21µM	-	-
CCc1ccccc1N(C)C(=O)Cc1c(C(=O)O)c(C)cn1C	.	-	-	.	-	-
Cc1ccc(-n2nc(C)c3c(C)c(CCC(=O)Nc4ccc(CN5CCCC5)cc4)c(C)nc32)cc1	-	?	-	14.6µM	?	?
CCOc1ccc2c(c1)ncn2Cc1ccccc1	-	-	-	-	-	-
CCC(=O)OCC(=O)[C@@]1(OC(=O)CC)[C@H](C)C[C@H]2[C@@H]3CCC4=CC(=O)C=C[C@]4(C)[C@@]3(F)[C@@H](O)C[C@@]21C	.	.	.	.	-	.
CSc1ncccc1C(=O)NCC1Cc2cc(F)cc(-c3cncnc3)c2O1 (stereo unspecified)	.	.	.	.	-	.
Nn1cnnc1N/N=C/c1ccc(Cl)c([N+](=O)[O-])c1	?	?	11µM	21µM	-	-
CCCOc1ccc(/C=C/C(=O)Nc2sc(C)c(C)c2C(=O)OCC)cc1OC	.	-	-	.	-	-
COc1cc(C2Nc3ccc4ncccc4c3C3=C2C(=O)CCC3)ccc1O (stereo unspecified)	?	-	-	5.8µM	?	-
CCOP(=O)(OCC)c1nc(-c2ccc(Cl)cc2Cl)oc1N1CCCCC1	18µM	?	-	23µM	-	-
CC(O)CNCCNCc1c(OCc2ccccc2)ccc2ccccc12 (stereo unspecified)	17.8µM	11.2µM	-	11.2µM	?	25.1µM
COc1ccc(C(=O)CCS(=O)(=O)c2ccc(C)cc2)cc1	-	?	7.1µM	?	-	-
C=CCNC(=O)/C(C#N)=C/c1ccccc1Cl	-	-	-	-	-	-
Cc1ccc(O)c(-c2cc(-c3ccccc3C)[nH]n2)c1	-	?	11µM	-	?	-
